Rows were chosen to be rich in hits. Some 11% of all compounds tested hit in one or more screens of this group.
PNC inhibitor = High Content Assay for Compounds that inhibit the Assembly of the Perinucleolar Compartment. PC3M PTB-GFP, PNC prevalence imaging, 16 h; hits give low values. activity change (PNC), negative = inhibition, % at 10 µM. 140,000 compounds, 3.1% hits. AID 2417, 2010;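 active = readout at or below -70, meaning at least 70% loss of cells showing the perinucleolar compartment, a nuclear body marking cancer cells; inconclusive = readout between -30 and a set limit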;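 also: plate controls were DMSO wells for no effect and camptothecin positive control wells for full effect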
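Compounds are pinned in duplicate onto adhered PC3M cells stably expressing GFP-tagged PTB and incubated 16 h at 37 C. Cells are then fixed, nuclei stained with Hoechst, and PNC-positive cells counted.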
IMPase Li inh = qHTS Assay for Identifying the Cell-Membrane Permeable IMPase Inhibitors: Potentiation with Lithium. CHO-M1 cells, IP1 TR-FRET (IP-One), carbachol + lithium. Potency, µM (top dose mostly 59.4 µM), inactives show top-dose activity, negative = IMPase inhibition, usual class: inhibitors. 210,000 compounds, 0.35% hits; active = well fitted curve in the direction sought with a large enough effect; inconclusive = small, poorly fitted or top-dose-only effect, or another doubt; inactive = no such curve, though single readings can be large; an effect the other way counts as inactive or inconclusive;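 also: IP1 builds up when IMPase is blocked and the TR-FRET signal falls; potency is read from the fitted curve at half-maximal effect; plate controls were basal vehicle for no effect and high inhibitor control for full effect; nearly all actives have a fitted effect of over 50% in size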
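IP1 accumulation measured by competitive TR-FRET in lysed CHO-M1 cells after 30 min compound exposure at 37C, with a small lithium addition to potentiate weak responses. Hill-equation AC50 from ratio and donor-channel data.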
IMPase inh = qHTS Assay for Identifying the Cell-Membrane Permeable IMPase Inhibitors | 120,000 tested, under 10 active | CHO-M1 cells, IP1 accumulation, HTRF TR-FRET ratio | inhibition (IP1 accumulation), % at 46.1 µM | AID 901, 2007 | Inositol monophosphatase 1 (Rattus norvegicus), P97697; active = well fitted curve in the direction sought with a large enough effect in the signal ratio, not every such curve was filed as active; inconclusive = small, poorly fitted or top-dose-only effect, or a change in a side signal; inactive = no such curve, though single readings can be large or run the other way; the % refers to the signal ratio;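 also: cells stimulated with carbachol in lithium chloride buffer; plate controls were DMSO basal wells for no effect and reference inhibitor wells for full effect; higher means more IMPase inhibition seen as more IP1 and lower FRET ratio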
Target sequence (P97697 whole entry, looked up): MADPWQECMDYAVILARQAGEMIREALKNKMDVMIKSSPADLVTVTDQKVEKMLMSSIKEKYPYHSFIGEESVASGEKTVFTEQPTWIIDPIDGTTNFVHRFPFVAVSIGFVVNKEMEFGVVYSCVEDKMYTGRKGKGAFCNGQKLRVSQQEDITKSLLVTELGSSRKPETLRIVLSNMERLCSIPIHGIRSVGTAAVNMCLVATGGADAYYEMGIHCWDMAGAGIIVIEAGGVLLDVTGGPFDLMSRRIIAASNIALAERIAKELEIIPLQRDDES
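CHO-M1, 2000 cells/well, cultured 16–30 h; cpd up to 46 uM; carbachol (50 uM solution, stimulation buffer w/ 50 mM LiCl, pH 7.4), 30 min 37C; IP-One TR-FRET, 10 min RT; Ex 320/Em 665, 620; Hill-fit AC50.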
ALDH1A1 block = qHTS Assay for Inhibitors of Aldehyde Dehydrogenase 1 (ALDH1A1); Purified ALDH1A1, NADH fluorescence, propionaldehyde substrate; Potency, µM (highest dose often 75.3 µM), without a hit: at the highest dose activity, negative = inhibition, hits mostly inhibitors; 220,000 compounds, 7.3% hits; AID 1030, 2008;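 also: potency is read from the fitted curve at half-maximal effect; plate controls were no enzyme wells and a reference inhibitor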
ALOX12 inhib = qHTS Assay for Inhibitors of 12-hLO (12-human lipoxygenase) | Potency, µM (series often up to 57.1 µM), for inactives: at the top dose activity change, negative = inhibition, hits mostly inhibitors | 150,000 compounds, 0.12% hits | Polyunsaturated fatty acid lipoxygenase ALOX12 (Homo sapiens), P18054 | AID 1452, 2008 | purified 12-hLO, xylenol orange hydroperoxide absorbance; active = well fitted curve in the direction sought with a large enough effect; inconclusive = small, poorly fitted or top-dose-only effect, or another doubt; inactive = no such curve, though single readings can be large; an effect the other way counts as inactive or inconclusive; also: potency is read from the fitted curve at half-maximal effect; nearly all actives have a fitted effect of over 55% in size
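Purified human 12hLO (150 nM final) was preincubated with compounds for 15 min at room temperature in 25 mM Hepes pH 7.0, 0.01% Triton X-100, then reacted with 40 uM arachidonic acid for 30 min. Hydroperoxide was detected with ferrous iron/xylenol orange.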
HPGD block = qHTS Assay for Inhibitors of HPGD (15-Hydroxyprostaglandin Dehydrogenase). 15-hydroxyprostaglandin dehydrogenase [NAD(+)] (Homo sapiens), P15428. purified HPGD, NADH fluorescence kinetic, PGE2 substrate. Potency, µM, for the others: at the top dose activity change, negative = inhibition, most hits filed as inhibitors. 150,000 compounds, 4.3% hits; also: potency is read from the fitted curve at half-maximal effect
Target sequence (P15428 whole entry, looked up): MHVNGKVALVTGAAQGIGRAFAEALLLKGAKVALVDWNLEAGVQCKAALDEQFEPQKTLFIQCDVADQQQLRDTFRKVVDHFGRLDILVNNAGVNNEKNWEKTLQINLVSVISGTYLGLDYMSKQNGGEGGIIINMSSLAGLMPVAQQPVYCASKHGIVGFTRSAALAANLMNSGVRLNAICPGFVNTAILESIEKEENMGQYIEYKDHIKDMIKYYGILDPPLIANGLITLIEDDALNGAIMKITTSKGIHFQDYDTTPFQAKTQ
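20 nM HPGD preincubated 15 min at room temperature with compound in 50 mM Tris-HCl pH 8, 0.01% Tween 20. Started with 1 mM NAD+ and 30 uM prostaglandin E2; NADH fluorescence (360/450 nm) read 5 times over 30-s intervals, last minus first.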
Active calls of the source: *; u = inconclusive; x = no result shown; [ ] = dose if it differs, or a comment. Unless noted, calls follow the shape of the dose curve; as a rule, active = well fitted inhibition curve with a large enough effect (not every such curve was filed as active); inconclusive = small, poorly fitted or top-dose-only effect, or another doubt; inactive = no such curve, though single readings can be large or run the other way. Unless noted, % is scaled to controls: 0 for no effect and ±100 for the full control effect.

SMILES	PNC inhibitor	IMPase Li inh	IMPase inh	ALDH1A1 block	ALOX12 inhib	HPGD block
COc1ccccc1C(=O)Nc1ccc(C2=NNC(=O)CC2C)cc1 (stereo not drawn)	-113.8*	-6.9%	x	-7.3%	-1.8%	-14.7%
S=C(Nc1ccccc1)N1CCCCC1	-8.9	-26.2%[38.3 µM]	0.5	3.4%	-3.2%	-4.8%
CC(Oc1ccccc1Cl)c1nnc(N)s1 (stereo not drawn)	-116.6*	-6.7%[38.3 µM]	2.8	7.0%	3.8%	-7.7%
O=C(c1ccccc1)N1CCCCC(Sc2nnnn2-c2ccccc2)C1=O (stereo not drawn)	-11.9	16.9%	-6.9	3.55µM*	5.0%	-10.8%
COc1cc(OC)cc(C(=O)NC(=S)Nc2cccnc2)c1	2.3	1.1%[38.3 µM]	-10.6	u	-3.4%	-7.1%
Cc1ccc(-c2n[nH]c(=S)n2/N=C/c2ccc(C)s2)cc1	6.9	-22.4%[38.3 µM]	-5.2	2.7%	-1.1%	3.98µM*
Cc1ccccc1OCC(=O)NNC(=O)CCN1C(=O)c2ccccc2C1=O	x	3.6%	x	-4.4%	x	x
COc1ccc(NC(=O)CSc2ccc3nnc(-c4cccnc4)n3n2)c(OC)c1	x	u	x	39.8µM*	x	x
Cc1ccc(NC(=O)COC(=O)C2(c3ccc(Cl)cc3)CCCC2)cc1	u	17.1%	x	10µM*	-4.2%	-8.2%
COc1ccccc1NC(=O)COC(=O)c1ccc([N+](=O)[O-])s1	x	4.3%	x	10µM*	x	x
CO/N=C(\C(=O)N[C@@H]1C(=O)N2C(C(=O)O)=C(CSc3nc(=O)c(O)nn3C)CSC12)c1csc(N)n1 (stereo partly drawn)	x	-11.5%	x	u	x	-20.1%
CCCc1nnc(N2C(=O)c3oc4ccc(F)cc4c(=O)c3C2c2ccc(C(=O)OC)cc2)s1 (stereo not drawn)	x	x	-7.5	x	x	x
Cc1cc(C)c(NC(=O)C2CCCCN2C)c(C)c1 (stereo not drawn)	-9.7	23.4%[38.3 µM]	1.3	-2.6%	7.8%	-8.1%
CCCC(=O)C1C(=O)CC(CC(C)SCC)CC1=O (stereo not drawn)	8.7	-1.2%[38.3 µM]	4.5	0.5%	-2.3%	-13.1%
CC1=C(C(=O)Nc2ccc(Cl)cc2)C(c2cccs2)n2nnnc2N1 (stereo not drawn)	-26.6	-3.3%[38.3 µM]	-2.4	5.01µM*	-5.3%	-9.8%
Cc1ccc(NCC(=O)c2ccc([N+](=O)[O-])cc2)cc1	x	10.6%	x	7.94µM*	x	x
CCc1ccc(NC(=O)c2cnn(-c3ccccc3)c2C2CCNCC2)cc1	x	1.5%	x	3.7%	x	x
O=C(COc1ccc2oc3c(c2c1)CCCC3)Nc1ccc(Br)cc1	x	x	1.1	x	x	x
Cc1cc(C)nc(SCNC(=O)c2ccc(F)cc2)n1	47.8	-5.4%[38.3 µM]	7.6	4.5%	-12.8%	14.1µM*
O=C(c1csc(Nc2ccccc2Cl)n1)N1CCCC1	30.3	-3.9%	5.3	22.4µM*	4.7%	15.8µM*
COc1cc2nc(SCC(=O)NCCc3ccccc3)n(Cc3ccco3)c(=O)c2cc1OC	35.8	37.6%[38.3 µM]	-1.3	3.55µM*	-3.2%	-9.5%
CC(C)N(C(=O)CSc1nn2c(=O)c(C(C)(C)C)nnc2s1)c1ccccc1	45.1	11.5%[38.3 µM]	-8.2	22.4µM*	-1.1%	-20.3%
O=c1cnc2cnc(N3CCNCC3)nc2n1CCc1ccccc1	x	10.2%	x	u	3.4%	u
Cc1[nH]c(=O)[nH]c(=O)c1CSc1nnc(CCCCCNC(=O)OC(C)(C)C)o1	10.2	-0.7%[38.3 µM]	-2.1	4.1%	-0.6%	25.1µM*
O=C1C2C3C=CC(C2C(=O)N1C1CCCCC1)C1C(=O)N(C2CCCCC2)C(=O)C31 (stereo not drawn)	-2.0	10.4%[38.3 µM]	-2.9	2.82µM*	10.6%	-1.4%
SMILES	PNC inhibitor	IMPase Li inh	IMPase inh	ALDH1A1 block	ALOX12 inhib	HPGD block
N#C/C(=C/c1ccc(N2CCOCC2)o1)c1ccc(Br)cc1	29.7	13.2%[38.3 µM]	-8.2	15.8µM*	u	u
CCc1c(C)sc(NC(=O)c2cc(-c3ccco3)on2)c1C#N	-26.0	-2.7%[38.3 µM]	3.8	28.2µM*	-8.6%	u
Cc1ccc(NC(=O)CCC(=O)c2cccs2)cc1	-22.2	29.0%[38.3 µM]	6.4	u	6.6%	-11.5%
Cc1sc2nc(SCC(=O)NCCO)n(-c3ccccc3)c(=O)c2c1C	x	-0.8%	x	u	x	x
Cc1ccc(CN2CCN(CC(=O)NC(C)CCc3ccccc3)C2=O)cc1 (stereo not drawn)	u	3.4%[38.3 µM]	3.4	u	-2.7%	-12.7%
COCC(=O)N1CCC2(CCCN(c3ncccn3)C2)CC1	x	-5.0%	x	-3.0%	-0.9%	-16.7%
S=C(NCc1cccnc1)Nc1ccc(Cl)c(Cl)c1	-26.7	3.8%[38.3 µM]	7.9	u	-21.5%	14.1µM*
O=C(c1csnn1)N1CCC[C@@]2(CCN(Cc3cc(C(F)(F)F)cc(C(F)(F)F)c3)C2)C1	x	20.8%	x	u	2.4%	-14.0%
CCOc1ccc2cc(C(=O)c3ccccc3)c(=O)oc2c1	-12.0	25.1µM*	x	u	1.5%	-16.6%
COc1ccc(S(=O)(=O)N(C)c2ccc(C(=O)NCCC(C)C)cc2)cc1	-22.6	22.4%[38.3 µM]	-4.2	-15.9%	-17.7%	2µM*
COc1ccc(Nc2cc(C)nc3nc(C)nn23)c(OC)c1	12.9	22.8%	x	0.6%	0.8%	8.91µM*
CC(C(=O)OCC(=O)Nc1cccc(S(=O)(=O)N2CCOCC2)c1)N1C(=O)c2ccccc2C1=O (stereo not drawn)	x	-10.4%	x	25.1µM*	x	x
CCSc1nc2c(c(=O)[nH]c(=O)n2C)n1CC(O)COc1ccccc1C (stereo not drawn)	u	-12.4%[38.3 µM]	1.0	28.2µM*	-2.8%	14.1µM*
COc1ccc(C(=O)NCC2CCCO2)cc1 (stereo not drawn)	22.0	-6.1%	x	6.4%	9.8%	12.6µM*
CCOC(=O)c1c(C)[nH]c(C)c1C(=O)CSc1nnnn1-c1ccccc1	20.3	7.7%[38.3 µM]	-0.9	31.6µM*	3.4%	-3.0%
COc1ccc(CCSc2nnc(C3CCCCC3)n2N)cc1	22.3	-7.6%[38.3 µM]	7.4	-8.4%	2.8%	20µM*
